High-throughput results: PubChem BioAssay, ICCB-Longwood Screening Facility, Harvard Medical School
This is one part of a sample in which hits are shown more often than they occur.
Vaccinia pol inh: inhibitors of vaccinia virus processive DNA synthesis (E9 polymerase); in vitro processive DNA synthesis, absorbance read-out; stronger effect = lower value; normalized absorbance, % (no concentration beside the values); 46,000 tested, 0.94% active; AID 493162; in the data active = normalized absorbance mostly below about 85%, no sharp cut-off; inactive = mostly above about 86%
Each line names hits and unclear results; the compound was inactive in the other large screens.

Cc1ccc(-c2nn(CCC#N)cc2CO)cc1	none
Cc1ccc(N=Cc2ccc(F)cc2)c(C)c1	none
Oc1ccc(N=Cc2c[nH]c3ccccc23)cc1	none
Cc1c(C)n(CC(O)CNC2CCCC2)c2ccccc12 (stereo unspecified)	none
CCCCc1cc(=O)oc2c3c(c(Cl)cc12)OCN(Cc1ccc(OC)c(OC)c1)C3	none
Cc1ccc(/C=C2\SC(=O)NC2=O)o1	none
Cn1ccnc1C(=O)c1cc(-c2ccco2)nc2ccccc12	none
Cc1cc2cc(CNC(=O)CCC3CCCC3)ccc2[nH]1	none
COc1ccc(-c2nc3ccccc3n2C(=O)c2ccccc2C(=O)O)cc1	none
Oc1ccccc1N=Cc1ccncc1	none
CN(C)CCCn1cc(C2=C(c3c[nH]c4ccccc34)C(=O)NC2=O)c2ccccc21	Vaccinia pol inh 68
Cc1c(OCC(=O)NCc2ccccc2Cl)ccc2c3c(c(=O)oc12)CCC3	none
O=c1c(-c2ccc3c(c2)OCCO3)c(C(F)(F)F)oc2cc(O)ccc12	none
N=C1/C(=C\c2coc3ccccc3c2=O)C(=O)N=C2SC=NN12	Vaccinia pol inh 46
CCc1cccc(NC(=O)C2=C(C)C(=O)OC23CCCCC3)c1	none
CCOC(=O)C1CCCN(C(=O)c2ccccc2OCc2ccccc2)C1 (stereo unspecified)	none
Cc1ccc(NC(=O)CSC2=C(C#N)C(c3ccc(C)cc3)C3=C(CCCC3=O)N2)cc1 (stereo unspecified)	none
CC(C)OCC(O)CN1CCN(c2ccccc2)CC1 (stereo unspecified)	none
COC(=O)C1=C(C)N(CC(C)C)C(=O)/C1=C\c1ccco1	none
CCN1CCN(c2cc(C)c3ccc(OC)cc3n2)CC1	none
CC(C)CCn1c(=O)c2sccc2n2c(CCCC(=O)O)nnc12	none
CN(C)CCN(Cc1ccco1)C(=O)Cn1nc(Cc2ccncc2)c2ccccc2c1=O	none
C[n+]1cc(-c2ccc3ccccc3n2)cc2ccccc21	Vaccinia pol inh 84.8
COc1ccc(/C(O)=C/c2nc3ccc(C(=O)N4CCOCC4)cc3[nH]c2=O)cc1OC	none
CN(C)CCNc1cc(-c2ccncc2)nc2ccccc12	none
Cn1c(C(=O)NC2CC2)cc2c(=O)n(C)c3ccccc3c21	none
COc1cc(C(=O)/C=C/Nc2ccccc2C(N)=O)cc(OC)c1OC	none
CSCCC(C(=O)O)n1c(O)c(/C=C2\C=Nc3ccccc32)sc1=S (stereo unspecified)	Vaccinia pol inh 78
Cc1ccc(Nc2ccc3noc4c3c2C(=O)c2ccccc2-4)cc1	none
COc1ccc2c(C)cc(SCc3c(C)noc3C)nc2c1	none
COc1ccc(C2=C(C#N)C(=O)OC2)cc1	none
O=c1[nH]c2ccccc2cc1CNc1ccc(Cl)cc1	none
COc1ccc2c(c1)cc1n2CCN=C1N	none
CCOC(=O)N1CCC2(CC1)C(C#N)=C(C)Nc1oc(C)nc12	none
O=C1/C(=C/c2ccccc2C(F)(F)F)N2CCC1CC2	none
O=c1n(S(=O)(=O)c2ccccc2)c2ccccc2n1S(=O)(=O)c1ccccc1	none
O=C(/C=C/c1ccco1)/C=C/c1ccco1	Vaccinia pol inh 8.6
CCOc1cccc(=NC2CCCCC2)c2c(C)n(C)c(C)c12	Vaccinia pol inh 89
Clc1ccc(C=NCc2ccc(-c3cccs3)s2)cc1	none
CCCNC(=O)c1ccc2ccccc2c1	none
CCOc1ccc2nc(Nc3nc(O)cc(=O)[nH]3)nc(C)c2c1	none
CC(C)C(C(=O)O)N1C(=O)/C(=C/c2ccccc2)SC1=S (stereo unspecified)	Vaccinia pol inh 83
CCc1nc2c(cnn2-c2ccc(F)cc2)c(=O)n1-c1ccc(OC)c(Cl)c1	none
CCc1ccc(NC(=O)CCC(=O)Nc2ccc3nc(N4CCCCC4)cc(C)c3c2)cc1	none
O/N=C/c1cccs1	none
COc1ccc2c(C)nc(/N=C(\N)NC(C)=O)nc2c1	Vaccinia pol inh 54
Nc1cccc(C2=NCCN2)c1	none
Cc1cc(=O)oc2c(CN3CCCCC3)c(O)ccc12	none
Cc1cc(Nc2ccccc2)n(-c2ccccc2C(=O)O)n1	Vaccinia pol inh 86
CN(C(=O)c1cc(-c2cccs2)nc2ccccc12)c1ccccc1	none
COc1ccc(Nc2cc(C(=O)N3CCc4ccccc4C3)c3ccccc3n2)c(OC)c1	none
O=C(COC(=O)C12CC3CC(CC(Br)(C3)C1)C2)Nc1ccccc1	none
O=C(O)c1oc2ccc(Br)cc2c1-n1cccc1	Vaccinia pol inh 67
N#CNC1=NCN(CCN2CCOCC2)CN1	none
O=C(CSCc1nc2c(nnn2Cc2ccc(F)cc2)c(=O)[nH]1)NC1CCCCCC1	none
O=C(O)c1c(-c2ccccc2)oc2ccc(OCc3ccc(Cl)cc3)cc12	none
O=C(/C=C/c1ccco1)C1(O)CCCCC1	none
CC1CCN(CC(O)Cn2c3ccccc3c3ccccc32)CC1 (stereo unspecified)	none
CC1CN(C(=O)C(C)C)CC(C)O1 (stereo unspecified)	none
CC1=C(C(=O)Nc2ccc(Cl)cc2C(=O)N2CCN(c3ccccc3)CC2)SCCO1	none
O=C(NCCN1CCCCCC1)c1ccc2c(c1)ncn2C1CCCCC1	none
Cc1ccc(C(=O)Nc2nnc(-c3ccccc3)s2)cc1	none
CN(Cc1ccccc1)C(=O)CCc1nc2cccnc2n1-c1ccccc1	none
COC(=O)Cc1csc(=Nc2ccccc2)n1-c1ccccc1	none
COC(=O)c1ccc(-n2c(C)ccc2C)cc1	none
O=C(O)c1ccc2[nH]c3c(c2c1)CSCC3	none
COc1ccc(/C=C/C(=O)N2CCOCC2)cc1	none
CC1CCN(c2cc(N(C)C)c3noc4c3c2C(=O)c2ccccc2-4)CC1	Vaccinia pol inh 70
N#CC(C#N)=C(Nc1ccccc1Cl)SCc1cccc(F)c1	Vaccinia pol inh 26
CCC(=O)Nc1nnc(SCc2cccc(F)c2)s1	none
O=C(NC1=NCCCCCN1)Nc1cccc(Cl)c1	none
OCC(O)Cn1c2ccc(Br)cc2c2cc(Br)ccc21 (stereo unspecified)	Vaccinia pol inh 64.7
CC1(C)C(C=C(Cl)Cl)C1C(=O)NC1CCS(=O)(=O)C1 (stereo unspecified)	none
O=C(O)CNC(=O)C1CCCCC1	none
Cc1cccc(Nc2cc(C)nc3ccccc23)c1	Vaccinia pol inh 77
CC(C)Nc1ccc(Nc2ccnc3cc4ccccc4cc23)cc1	Vaccinia pol inh 10.4
COc1ccc2c(=O)c(-c3ccc4c(c3)OCCO4)coc2c1	none
CCOC(CCn1c(SC)nc2c(sc3ccccc32)c1=O)OCC	none
CCCCN1CN=C(Nc2nc(C)c3ccccc3n2)NC1	none
CC1CCCCN1CCCNC(=O)c1cc2c(s1)-c1ccc(Cl)cc1SC2 (stereo unspecified)	Vaccinia pol inh 69
O=C(Nc1nc2c(Cl)cccc2s1)C1CC1	none
CSCCC(C(=O)O)N1C(=O)/C(=C/c2ccc(O)cc2)SC1=S (stereo unspecified)	none
CCC1CCCCN1CCCNC(=O)c1cc2c(s1)CSC2 (stereo unspecified)	none
CCOC(=O)c1cc(-c2ccccc2)n(-c2ccc(C(=O)O)cc2)c1C	Vaccinia pol inh 61
c1ccc(CN2CN=C(Nc3nc4ccccc4s3)NC2)cc1	none
CC(=O)Oc1ccc2oc(-c3ccccc3)c(C(=O)O)c2c1	none
Cc1onc(-c2c(Cl)cccc2Cl)c1CSc1nncn1C(C)(C)C	none
O=C(O)c1cc(-c2cccs2)nc2ccc(Br)cc12	Vaccinia pol inh 34
COC(=O)c1sccc1S(=O)(=O)N1CCN(c2ncnc3c(C)csc23)CC1	none
Cc1c(C=Nc2ccc3c(c2)OCCO3)c2ccccc2n1C	none
CC(C)OC(=O)c1ccc2[nH]c3c(c2c1)CCCC3	none
O=C(O)CC1N=Cc2ccccc21 (stereo unspecified)	none
Brc1ccc(NC2=NCCC2)cc1	none
CCn1c(NCc2ccccn2)nc2ccccc21	none
N#Cc1ccc(OCc2cnc(Cl)s2)cc1	none
O=C(/C=C/c1ccc(Br)o1)NC1=NCCS1	none
